Results taken from PubChem BioAssay (Tox21).
“And” between values parts separate entries of the source, which are not always exact repeats. Equal entries are not always repeated. Records with an inconclusive call do not appear. Where a call stands in place of a potency, no number is given. The source holds several records for some structures; these can differ, active in one and inactive in another. The source made the active and inactive calls. The call rests on the fitted dose curve; in most records, active means well fitted curve in the direction sought with a large enough effect in the repeat runs; inconclusive means weak or mixed curves; inactive means no such curve, though single readings can be large; an effect the other way counts as inactive or inconclusive.

Experiments:
[1] = A CellTox Green Cytotoxicity Assay to monitor cytotoxicity in HEK293 cells - 40 hour (AID 1224871); further: nearly all actives have a fitted effect of over 45% in size; further: potency means the concentration at half of the fitted maximal effect
Outline: (§1)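 Tox21 screen in HEK293: membrane-impermeant cyanine dye fluoresces on binding dead-cell DNA; compound pinned 5 h post-seeding, plates held at 37 C, signal read repeatedly through 40 h.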

[2] = qHTS RealTime-Glo MT Cell Viability Assay in HEK293 cells - 16 hour (AID 1224872); further: nearly all actives have a fitted effect of over 50% in size; further: potency means the concentration at half of the fitted maximal effect; on activity change, negative = cytotoxicity: top concentration of the series differs between compounds
Outline: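 Tox21 10K qHTS, HEK293, 600 cells/well, RealTime-Glo reagent co-dispensed with cells; 5 h preincubation, compound by pintool, 37 C, luminescence at 0–40 h.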

[3] = qHTS RealTime-Glo MT Cell Viability Assay in HepG2 cells - 8 hour (AID 1224873); further: nearly all actives have a fitted effect of over 55% in size; further: potency means the concentration at half of the fitted maximal effect
Outline: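 HepG2 cells (600/well) mixed with RealTime-Glo MT reagent, settled 5 h at 37 C/5% CO2 before compound addition. Nonlytic NanoLuc luminescence from viable-cell prosubstrate reduction read repeatedly during 40 h treatment at 37 C.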

[4] = qHTS RealTime-Glo MT Cell Viability Assay in HEK293 cells - 40 hour (AID 1224874); settings: RealTime-Glo luminescence; max response: stronger effect = lower value; further: nearly all actives have a fitted effect of over 50% in size; further: potency means the concentration at half of the fitted maximal effect
Outline: (§2)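 HEK293 + NanoLuc + prosubstrate, 600 cells/well; 5 h, 37 C/5% CO2; compound 23 nL in DMSO by pintool; 37 C; luminescence read at 0, 8, 16, 24, 32 and 40 h time points.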

[5] = A CellTox Green Cytotoxicity Assay to monitor cytotoxicity in HEK293 cells - 24 hour (AID 1224875); further: nearly all actives have a fitted effect of over 45% in size; further: potency means the concentration at half of the fitted maximal effect; on activity change: series mostly up to about 77 µM
Outline: as §1

[6] = A CellTox Green Cytotoxicity Assay to monitor cytotoxicity in HepG2 cells - 16 hour (AID 1224876); further: nearly all actives have a fitted effect of over 45% in size; further: potency means the concentration at half of the fitted maximal effect
Outline: (§3)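 Measurements at 0, 8, 16, 24, 32 and 40 h of treatment captured CellTox Green fluorescence in HepG2 cells that had been co-plated with reagent and preincubated 5 h at 37 C/5% CO2.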

[7] = qHTS RealTime-Glo MT Cell Viability Assay in HepG2 cells - 32 hour (AID 1224877); further: nearly all actives have a fitted effect of over 55% in size; further: potency means the concentration at half of the fitted maximal effect
Outline: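 Cells + NanoLuc/prosubstrate dispensed (600 cells/well) → 5 h at 37 C/5% CO2 → compounds in DMSO transferred → 40 h incubation at 37 C, luminescence read at 0, 8, 16, 24, 32, 40 h.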

[8] = A CellTox Green Cytotoxicity Assay to monitor cytotoxicity in HepG2 cells - 24 hour (AID 1224878); further: nearly all actives have a fitted effect of over 45% in size; further: potency means the concentration at half of the fitted maximal effect
Outline: as §3

[9] = A CellTox Green Cytotoxicity Assay to monitor cytotoxicity in HepG2 cells - 40 hour (AID 1224879); further: nearly all actives have a fitted effect of over 40% in size; further: potency means the concentration at half of the fitted maximal effect
Outline: as §3

[10] = qHTS RealTime-Glo MT Cell Viability Assay in HEK293 cells - 0 hour (AID 1224880)
Outline: as §2

CC(COc1ccccc1)N(CCCl)Cc1ccccc1 (stereo not drawn)
Potency [1]: 49.5 µM (active) and 21.3 µM (active) | Potency [2]: 49.5 µM (active) and 49 µM (active) | Potency [3]: inactive | Potency [4]: 49.5 µM (active) and 49 µM (active) | Potency [5]: inactive | Potency [6]: inactive | Potency [7]: inactive | Potency [8]: 55.5 µM (active) and inactive | Potency [9]: 55.5 µM (active) | Potency [10]: inactive

CCC(=O)/C=C/C1C(C)=CCCC1(C)C (stereo not drawn)
Potency [1]: 49.1 µM (active) and inactive | Potency [2]: inactive | Potency [3]: inactive | max response [4]: -21.5% (inactive) and 0.0714% (inactive) | Potency [6]: inactive | Potency [7]: inactive | Potency [8]: inactive | Potency [9]: inactive

CCCCCCCCCCCCCCCCCl
cytotoxicity increase [1]: 10.8% [at 15.8 µM] (inactive) | activity change, negative = cytotoxicity [2]: 1.99% [at 15.8 µM] (inactive) | viability change, negative = cytotoxic [3]: 0.131% [at 15.8 µM] (inactive) | activity change [5]: 8.22% [at 15.8 µM, stronger effect = higher value] (inactive) | cytotoxicity increase [6]: 3.3% [at 15.8 µM] (inactive) | activity change, negative = cytotoxic [7]: 6.67% [at 15.8 µM] (inactive) | cytotoxicity [8]: 2.62% [at 15.8 µM] (inactive) | cytotoxicity increase [9]: 1.26% [at 15.8 µM] (inactive)

Cc1ccc(-c2cc(C(F)(F)F)nn2-c2ccc(S(N)(=O)=O)cc2)cc1
Potency [1]: 54.7 µM (active) and 54.9 µM (active) and inactive | Potency [2]: 38.7 µM (active) and 27.5 µM (active) and inactive | Potency [3]: 48.8 µM (active) and 49 µM (active) and inactive | Potency [4]: 21.8 µM (active) and 30.9 µM (active) | Potency [5]: inactive | Potency [6]: 48.8 µM (active) and 43.6 µM (active) | Potency [7]: 49 µM (active) and inactive | Potency [8]: 19.4 µM (active) and 49 µM (active) | Potency [9]: 48.8 µM (active) and 49 µM (active) | Potency [10]: inactive

C=CS(=O)(=O)O
Potency [1]: inactive | Potency [2]: inactive | Potency [3]: inactive | max response [4]: 2.23% (inactive) | Potency [5]: inactive | Potency [6]: inactive | Potency [7]: inactive | Potency [8]: inactive | Potency [9]: inactive | Potency [10]: inactive

OCCOCCN1CCN(C(c2ccccc2)c2ccc(Cl)cc2)CC1 (stereo not drawn)
Potency [1]: 54.2 µM (active) and inactive | Potency [2]: 9.64 µM (active) and inactive | Potency [3]: inactive | Potency [5]: inactive | Potency [6]: 38.4 µM (active) and inactive | Potency [7]: 48.3 µM (active) and inactive | Potency [8]: 38.4 µM (active) and inactive | Potency [9]: 38.4 µM (active) | Potency [10]: inactive

CC(=O)C1=C(C)[C@@H]2C[C@@]3(C1)[C@H](C)CC[C@H]3C2(C)C
Potency [1]: 32.3 µM (active) and inactive | Potency [2]: inactive | Potency [3]: inactive | Potency [5]: inactive | Potency [6]: inactive | Potency [7]: inactive | Potency [8]: inactive

CCCCC/C=C/CC1CC(=O)OC1=O (stereo not drawn)
Potency [1]: inactive | Potency [2]: inactive | Potency [3]: inactive | Potency [5]: inactive | Potency [6]: inactive | Potency [7]: inactive | Potency [8]: inactive | Potency [9]: inactive

O=C(O)c1cc(Cl)cc(Cl)c1
Potency [1]: inactive | Potency [2]: inactive | Potency [3]: inactive | Potency [5]: inactive | Potency [6]: inactive | Potency [7]: inactive | Potency [8]: inactive | Potency [9]: inactive

c1ccc2n[nH]nc2c1
Potency [1]: inactive | Potency [2]: inactive | Potency [3]: inactive | max response [4]: 10.2% (inactive) and 5.87% (inactive) | Potency [5]: inactive | Potency [6]: inactive | Potency [7]: inactive | Potency [8]: inactive | Potency [9]: inactive | Potency [10]: inactive

Nc1cc(Cl)c(-c2cc(Cl)c(N)cc2Cl)cc1Cl
Potency [1]: inactive | Potency [2]: 24.5 µM (active) | Potency [3]: inactive | Potency [4]: 6.91 µM (active) and 1.74 µM (active) | Potency [5]: inactive | Potency [6]: inactive and 54.9 µM (active) | Potency [7]: inactive | Potency [8]: inactive and 54.9 µM (active) | Potency [9]: 4.36 µM (active) and 54.9 µM (active) | Potency [10]: inactive

CC(C)C(=O)c1c(C(C)C)nn2ccccc12
Potency [1]: inactive | Potency [2]: inactive | Potency [3]: inactive | max response [4]: -0.81% (inactive) | Potency [5]: inactive | Potency [6]: inactive | Potency [7]: inactive | Potency [8]: inactive | Potency [9]: inactive | Potency [10]: inactive

COc1ccc(CCN2CCC(Nc3nc4ccccc4n3Cc3ccc(F)cc3)CC2)cc1
Potency [1]: 11.2 µM (active) and 23.9 µM (active) | Potency [2]: 8.9 µM (active) and 9.52 µM (active) | Potency [3]: 35.4 µM (active) and 23.9 µM (active) | Potency [4]: 5.62 µM (active) and 10.7 µM (active) | Potency [5]: 17.8 µM (active) and 23.9 µM (active) | Potency [6]: 31.6 µM (active) and 21.3 µM (active) | Potency [7]: 15.8 µM (active) and 10.7 µM (active) | Potency [8]: 19.9 µM (active) and 9.52 µM (active) | Potency [9]: 15.8 µM (active) and 8.49 µM (active) | Potency [10]: inactive

CC[C@]1(O)C[C@@H]2CN(CCc3c([nH]c4ccccc34)[C@@](C(=O)OC)(c3cc4c(cc3OC)N(C)[C@H]3[C@@](O)(C(=O)OC)[C@H](OC(C)=O)[C@]5(CC)C=CCN6CC[C@]43[C@@H]65)C2)C1
Potency [1]: inactive | Potency [2]: inactive | Potency [3]: inactive | Potency [4]: 15.1 nM (active) and 5.4 nM (active) | Potency [5]: inactive | Potency [6]: inactive | Potency [7]: inactive | Potency [8]: inactive | Potency [9]: inactive | Potency [10]: inactive

CCCCN(CCO)CCCC
Potency [1]: inactive | Potency [2]: inactive | Potency [3]: inactive | max response [4]: 2.9% (inactive) | Potency [5]: inactive | Potency [6]: inactive | Potency [7]: inactive | Potency [8]: inactive | Potency [9]: inactive | Potency [10]: inactive

CCCCOCCOC(=O)c1ccccc1C(=O)OCCOCCCC
Potency [1]: inactive | Potency [2]: inactive | Potency [3]: inactive | max response [4]: -18.4% (inactive) | Potency [5]: inactive | Potency [6]: inactive | Potency [7]: inactive | Potency [8]: inactive | Potency [9]: inactive | Potency [10]: inactive

CC1=C(C=O)C(C)(C)CC=C1
Potency [1]: inactive | Potency [2]: inactive | Potency [3]: inactive | max response [4]: -1.02% (inactive) | Potency [5]: inactive | Potency [6]: inactive | Potency [7]: inactive | Potency [8]: inactive | Potency [9]: inactive | Potency [10]: inactive
